Results on 19 compounds are retold here after PubChem BioAssay (EPA / NIEHS).

Inconclusive results are not listed. Calls of active or inactive are those of the source. How the source made its calls: active means hit-call score of the fitted dose curve at least 0.9, where 1 is the maximum; inconclusive means response in the unintended direction; inactive means score below 0.9.

The target in experiment [1] is rat Serotonin, 5-Hydroxytryptamine Receptor 1 (5HT1), Non-Selective Binding, Htr1a (gene 24473) (UniProt P19327). Nature of the experiment: NVS_GPCR_r5HT1_NonSelective: NovaScreen (NVS) G Protein-Coupled Receptor Assay for rat Serotonin, 5-Hydroxytryptamine Receptor 1 (5HT1), Non-Selective Binding (AID 2283286). Summed up:
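Rat cortical membranes, radioligand displacement, 1 h incubation, read by filter scintillation. Primary screen in duplicate at 25 uM. Hits (e.g. ≥30% inhibition) went to concentration-response up to 50 uM, fitted as loss of binding versus DMSO.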

Experiment [2] relates to rabbit Platelet Activating Factor Receptor (PAF), gene 100354046. The experiment in a line: NVS_GPCR_rabPAF: NovaScreen (NVS) G Protein-Coupled Receptor Assay for rabbit Platelet Activating Factor Receptor (PAF) (AID 2283287). Summed up:
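Rabbit platelet membrane preparation; radioligand displacement read by filter-based scintillation counting 1 h after dosing, loss of signal versus DMSO. Primary screen in duplicate at 25 uM, actives followed up in concentration series.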

Experiment [3] deals with Muscarinic acetylcholine receptor M2 (Homo sapiens) (UniProt P08172). The experiment in a line: NVS_GPCR_hM2: NovaScreen (NVS) G Protein-Coupled Receptor Assay for human Muscarinic, M2 Receptor (AID 2283273). The procedure, abridged: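 Cell-free radioligand binding using membranes from CHO cells expressing the receptor; filter-based scintillation counting after 1 hour of compound exposure. Loss of specific binding relative to DMSO baseline; primary screen at 25 uM in duplicate, actives then run in concentration series.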
Chain of Muscarinic acetylcholine receptor M2 (Homo sapiens) (P08172 whole entry, looked up): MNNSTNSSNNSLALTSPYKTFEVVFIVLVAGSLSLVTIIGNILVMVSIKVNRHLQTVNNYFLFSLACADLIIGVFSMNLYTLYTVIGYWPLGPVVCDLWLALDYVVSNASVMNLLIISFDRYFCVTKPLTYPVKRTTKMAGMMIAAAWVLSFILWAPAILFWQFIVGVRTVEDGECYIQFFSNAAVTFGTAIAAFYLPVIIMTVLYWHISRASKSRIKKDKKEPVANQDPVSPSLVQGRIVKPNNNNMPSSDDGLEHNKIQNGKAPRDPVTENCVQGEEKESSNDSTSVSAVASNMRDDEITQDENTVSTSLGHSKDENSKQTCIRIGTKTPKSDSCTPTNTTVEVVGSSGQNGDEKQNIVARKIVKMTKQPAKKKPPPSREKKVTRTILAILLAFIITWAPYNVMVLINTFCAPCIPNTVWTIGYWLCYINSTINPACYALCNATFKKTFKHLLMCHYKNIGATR

The target of experiment [4] is Neuropeptide Y receptor type 2 (Homo sapiens) (UniProt P49146). Nature of the experiment: NVS_GPCR_hNPY2: NovaScreen (NVS) G Protein-Coupled Receptor Assay for human Neuropeptide Receptor Y2 (NPY2) (AID 2283277). Summed up:
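Radioligand binding on membranes extracted from SK-N-MC cells, cell-free, read 1 h after dosing by filter-based scintillation counting. Loss of signal vs DMSO. Primary screen in duplicate at 25 uM; actives followed up in concentration-response up to 50 uM.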

Experiment [5] has as its target human Vasopressin 1A Receptor (V1A), AVPR1A (gene 552) (UniProt P37288). Nature of the experiment: NVS_GPCR_hV1A: NovaScreen (NVS) G Protein-Coupled Receptor Assay for human Vasopressin 1A Receptor (V1A) (AID 2283284). Summed up:
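Cell-free radioligand displacement on human platelet preparations, 1.5 h incubation, filter-based scintillation counting. Chemicals first tested in duplicate at 25 uM; actives then run in concentration-response up to 50 uM, loss of signal fitted against DMSO.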

Experiment [6] addresses human Thromboxane A2 Receptor (TXA2), TBXA2R (gene 6915) (UniProt P21731). The experiment in a line: NVS_GPCR_hTXA2: NovaScreen (NVS) G Protein-Coupled Receptor Assay for human Thromboxane A2 Receptor (TXA2) (AID 2283282).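 Further: actives reduce bound radioligand signal relative to DMSO baseline.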 Summed up:
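Cell-free radioligand binding with human platelet-derived receptor; 1 h after dosing, filter-based scintillation counting, loss of signal vs DMSO. Primary screen in duplicate at 25 uM.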

Experiment [7] has as its target Muscarinic acetylcholine receptor M3 (Homo sapiens) (UniProt P20309). The experiment in a line: NVS_GPCR_hM3: NovaScreen (NVS) G Protein-Coupled Receptor Assay for human Muscarinic, M3 Receptor (AID 2283272). Summed up: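 Radioligand displacement binding on human M3 receptor in CHO-derived membranes, 1 h incubation, filter-based scintillation counting. Primary screen in duplicate at 25 uM; actives followed up in concentration series; loss of signal versus DMSO.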

Experiment [8] addresses human Neurokinin, NK2 Receptor, TACR2 (gene 6865) (UniProt P21452). Nature of the experiment: NVS_GPCR_hNK2: NovaScreen (NVS) G Protein-Coupled Receptor Assay for human Neurokinin, NK2 Receptor (AID 2283278).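 Further: actives reduce bound radioligand signal relative to DMSO baseline.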 Summed up:
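CHO-derived membrane protein, radioligand displacement, filter scintillation read at 4 h post-dose. Single-point 25 uM in duplicate, then concentration series for actives; DMSO as negative control.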

Experiment [9] concerns the target mouse Cholecystokinin, CCK1 Receptor (CCKA), Cckar (gene 12425) (UniProt O08786). Nature of the experiment: NVS_GPCR_mCCKAPeripheral: NovaScreen (NVS) G Protein-Coupled Receptor Assay for mouse Cholecystokinin, CCK1 Receptor (CCKA) (AID 2283285). The procedure, abridged: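 Radioligand competitive displacement on mouse pancreatic membranes, 2 h incubation; filter-based scintillation counting, loss of signal versus DMSO. Single-concentration screen at 25 uM in duplicate, actives retested in concentration-response up to 50 uM.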

For experiment [10], the system named is guinea pig Atrionatriuretic Peptide Receptor A (ANPA), gene 100135578. The experiment in a line: NVS_GPCR_gANPA: NovaScreen (NVS) G Protein-Coupled Receptor Assay for guinea pig Atrionatriuretic Peptide Receptor A (ANPA) (AID 2283291). Summed up:
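Radioligand binding to guinea pig cerebellar membranes was measured after 1 h by filter-based scintillation counting. Chemicals were tested in duplicate at 25 uM, with hits run in concentration-response to a maximum of 50 uM. Binding loss was fitted against DMSO.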

The target in experiment [11] is human Muscarinic, M4 Receptor, CHRM4 (gene 1132) (UniProt P08173). The experiment in a line: NVS_GPCR_hM4: NovaScreen (NVS) G Protein-Coupled Receptor Assay for human Muscarinic, M4 Receptor (AID 2283274). Summed up:
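Cell-free radioligand displacement using CHO-derived human M4 receptor protein, 1 h after dosing; bound radioactivity by filtration and scintillation counting. Primary screen single 25 uM duplicate, actives followed in concentration series.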

For experiment [12], the target named is rat Adrenergic, Alpha 1, Non-selective Receptor (Adra1), Adra1a (gene 29412) (UniProt P43140). Nature of the experiment: NVS_GPCR_rAdra1_NonSelective: NovaScreen (NVS) G Protein-Coupled Receptor Assay for rat Adrenergic, Alpha 1, Non-selective Receptor (Adra1) (AID 2283289). The procedure, abridged: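 Rat forebrain membranes; radioligand displacement read by filter-based scintillation counting 1 h after dosing. Primary screen in duplicate at 25 uM; hits (e.g. ≥30% inhibition) rerun as concentration–response to 50 uM max. Fitted versus DMSO.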

Experiment [13] deals with human Neurotensin Receptor (NTS), NTSR1 (gene 4923) (UniProt P30989). Nature of the experiment: NVS_GPCR_hNTS: NovaScreen (NVS) G Protein-Coupled Receptor Assay for human Neurotensin Receptor (NTS) (AID 2283279). The procedure, abridged: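 Radioligand displacement on human NTSR1 protein from CHO cells, cell-free, 1 h, filter-based scintillation counting. Primary screen at 25 uM in duplicate; hits rerun in concentration-response up to 50 uM.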
Chain of human Neurotensin Receptor (NTS), NTSR1 (gene 4923) (P30989 whole entry, looked up): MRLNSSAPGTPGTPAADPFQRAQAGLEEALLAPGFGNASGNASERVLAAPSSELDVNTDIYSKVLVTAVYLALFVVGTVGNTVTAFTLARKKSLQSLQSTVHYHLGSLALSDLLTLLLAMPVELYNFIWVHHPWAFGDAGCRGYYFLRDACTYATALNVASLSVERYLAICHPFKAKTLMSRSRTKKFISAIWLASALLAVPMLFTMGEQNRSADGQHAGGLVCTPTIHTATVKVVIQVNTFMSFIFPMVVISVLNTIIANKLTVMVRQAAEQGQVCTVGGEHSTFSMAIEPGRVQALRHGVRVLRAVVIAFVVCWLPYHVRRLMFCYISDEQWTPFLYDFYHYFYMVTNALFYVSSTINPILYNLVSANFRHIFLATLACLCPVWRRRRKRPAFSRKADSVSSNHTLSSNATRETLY

Experiment [14] has as its target human Neuropeptide Receptor Y1 (NPY1), NPY1R (gene 4886) (UniProt P25929). Nature of the experiment: NVS_GPCR_hNPY1: NovaScreen (NVS) G Protein-Coupled Receptor Assay for human Neuropeptide Receptor Y1 (NPY1) (AID 2283276). The procedure, abridged: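 Cell-free radioligand binding using receptor extracted from SK-N-MC cells, 1 h incubation, filter-based scintillation counting. Primary screen single concentration 25 uM in duplicate; actives followed in concentration series. Loss of bound signal scored versus DMSO.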

For experiment [15], the target named is human Opioid Receptor Delta 1 (Opiate D1), OPRD1 (gene 4985) (UniProt P41143). Nature of the experiment: NVS_GPCR_hOpiate_D1: NovaScreen (NVS) G Protein-Coupled Receptor Assay for human Opioid Receptor Delta 1 (Opiate D1) (AID 2283280). The procedure, abridged: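 Radioligand displacement on membranes from CHO cells expressing the receptor, read by filter scintillation counting 1 h after dosing. Duplicate single-point screen at 25 uM, then concentration series for actives; loss of signal versus DMSO.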
Chain of human Opioid Receptor Delta 1 (Opiate D1), OPRD1 (gene 4985) (P41143 whole entry, looked up): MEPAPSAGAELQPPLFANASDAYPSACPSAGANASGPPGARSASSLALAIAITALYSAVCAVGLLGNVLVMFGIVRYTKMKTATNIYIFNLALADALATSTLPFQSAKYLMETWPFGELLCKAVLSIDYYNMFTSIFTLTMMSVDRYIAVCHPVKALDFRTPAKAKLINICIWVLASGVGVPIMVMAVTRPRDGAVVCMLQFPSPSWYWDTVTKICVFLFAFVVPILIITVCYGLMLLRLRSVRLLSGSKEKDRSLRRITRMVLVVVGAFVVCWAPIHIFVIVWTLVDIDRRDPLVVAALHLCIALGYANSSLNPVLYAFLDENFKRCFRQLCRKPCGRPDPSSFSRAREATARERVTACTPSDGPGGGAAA

Experiment [16] addresses human Opioid Receptor Mu (Opiate Mu), OPRM1 (gene 4988) (UniProt P35372). Nature of the experiment: NVS_GPCR_hOpiate_mu: NovaScreen (NVS) G Protein-Coupled Receptor Assay for human Opioid Receptor Mu (Opiate Mu) (AID 2283290).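 Further: hits lower bound tracer signal versus DMSO meaning displacement of the ligand.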 Summed up: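 Cell-free radioligand binding to membranes from CHO cells expressing the receptor; bound tracer measured by filter-based scintillation counting 2.5 hours after dosing. Loss of signal versus DMSO baseline reflects displacement; primary screen at 25 uM in duplicate, actives followed up in concentration series.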

The target of experiment [17] is mouse Cholecystokinin, CCK2 Receptor (CCKB), Cckbr (gene 12426) (UniProt P56481). The experiment in a line: NVS_GPCR_mCKKBCentral: NovaScreen (NVS) G Protein-Coupled Receptor Assay for mouse Cholecystokinin, CCK2 Receptor (CCKB) (AID 2283293). Summed up: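 Radioligand displacement binding on mouse forebrain membranes, 2 h exposure, filter-based scintillation counting. Primary screen in duplicate at 25 uM; actives (e.g. ≥30% inhibition) retested in concentration-response up to 50 uM; loss of binding signal relative to DMSO.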

The target in experiment [18] is guinea pig Serotonin, 5-Hydroxytryptamine Receptor 4 (5HT4), HTR4 (gene 100135548) (UniProt O70528). Nature of the experiment: NVS_GPCR_g5HT4: NovaScreen (NVS) G Protein-Coupled Receptor Assay for guinea pig Serotonin, 5-Hydroxytryptamine Receptor 4 (5HT4) (AID 2283294). The procedure, abridged:
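Guinea pig striatal membranes; radioligand competitive displacement, filtration and scintillation counting after 1 h. Primary screen in duplicate at 25 uM; actives then tested in concentration series; loss of binding signal fitted relative to DMSO.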

Experiment [19] has as its target human Purinergic Receptor P2Y, P2RY1 (gene 5028) (UniProt P47900). The experiment in a line: NVS_GPCR_hPY2: NovaScreen (NVS) G Protein-Coupled Receptor Assay for human Purinergic Receptor P2Y (AID 2283281). Summed up:
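Cell-free radioligand binding using U937-derived protein, 1 h after dosing, filter-based scintillation counting. Screened in duplicate at 25 uM; actives rerun as concentration-response up to 50 uM; loss of signal versus DMSO.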

Chain of human Thromboxane A2 Receptor (TXA2), TBXA2R (gene 6915) (P21731 whole entry, looked up): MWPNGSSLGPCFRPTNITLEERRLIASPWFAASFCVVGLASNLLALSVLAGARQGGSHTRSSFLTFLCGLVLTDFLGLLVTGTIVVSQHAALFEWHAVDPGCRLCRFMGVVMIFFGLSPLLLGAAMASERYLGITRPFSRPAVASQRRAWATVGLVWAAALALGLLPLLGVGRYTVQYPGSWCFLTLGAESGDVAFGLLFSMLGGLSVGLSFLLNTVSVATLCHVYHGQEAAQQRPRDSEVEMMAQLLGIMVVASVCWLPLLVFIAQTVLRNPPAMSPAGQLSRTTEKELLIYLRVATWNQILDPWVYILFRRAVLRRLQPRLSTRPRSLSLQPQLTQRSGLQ
Chain of human Muscarinic, M4 Receptor, CHRM4 (gene 1132) (P08173 whole entry, looked up): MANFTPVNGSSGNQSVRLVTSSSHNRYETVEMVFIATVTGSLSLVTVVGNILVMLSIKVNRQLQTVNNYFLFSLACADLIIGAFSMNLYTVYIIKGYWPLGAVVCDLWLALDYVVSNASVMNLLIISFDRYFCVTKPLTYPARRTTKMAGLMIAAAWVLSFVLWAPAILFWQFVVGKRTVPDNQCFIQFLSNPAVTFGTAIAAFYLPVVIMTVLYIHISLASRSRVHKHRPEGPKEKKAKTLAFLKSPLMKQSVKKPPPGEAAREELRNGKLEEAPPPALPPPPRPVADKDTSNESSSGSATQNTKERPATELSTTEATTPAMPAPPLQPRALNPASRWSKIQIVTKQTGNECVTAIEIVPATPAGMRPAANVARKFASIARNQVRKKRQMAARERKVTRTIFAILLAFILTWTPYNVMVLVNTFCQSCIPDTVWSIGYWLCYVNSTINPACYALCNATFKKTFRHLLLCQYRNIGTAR
Chain of Muscarinic acetylcholine receptor M3 (Homo sapiens) (P20309 whole entry, looked up): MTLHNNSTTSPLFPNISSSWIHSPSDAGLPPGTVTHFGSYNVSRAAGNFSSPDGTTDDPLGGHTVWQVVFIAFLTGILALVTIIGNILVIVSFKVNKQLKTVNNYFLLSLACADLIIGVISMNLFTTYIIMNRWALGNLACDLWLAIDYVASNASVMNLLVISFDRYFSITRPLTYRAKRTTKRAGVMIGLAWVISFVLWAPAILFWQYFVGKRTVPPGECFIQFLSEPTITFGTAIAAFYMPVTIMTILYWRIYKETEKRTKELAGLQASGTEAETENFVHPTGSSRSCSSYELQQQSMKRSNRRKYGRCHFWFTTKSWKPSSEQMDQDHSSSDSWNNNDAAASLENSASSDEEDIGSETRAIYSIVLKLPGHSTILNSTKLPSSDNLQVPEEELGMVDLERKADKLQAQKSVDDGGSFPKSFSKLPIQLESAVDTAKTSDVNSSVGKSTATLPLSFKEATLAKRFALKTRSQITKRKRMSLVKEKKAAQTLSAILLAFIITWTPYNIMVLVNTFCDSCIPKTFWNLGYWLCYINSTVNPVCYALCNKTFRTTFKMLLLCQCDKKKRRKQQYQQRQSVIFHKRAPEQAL
Chain of rat Serotonin, 5-Hydroxytryptamine Receptor 1 (5HT1), Non-Selective Binding, Htr1a (gene 24473) (P19327 whole entry, looked up): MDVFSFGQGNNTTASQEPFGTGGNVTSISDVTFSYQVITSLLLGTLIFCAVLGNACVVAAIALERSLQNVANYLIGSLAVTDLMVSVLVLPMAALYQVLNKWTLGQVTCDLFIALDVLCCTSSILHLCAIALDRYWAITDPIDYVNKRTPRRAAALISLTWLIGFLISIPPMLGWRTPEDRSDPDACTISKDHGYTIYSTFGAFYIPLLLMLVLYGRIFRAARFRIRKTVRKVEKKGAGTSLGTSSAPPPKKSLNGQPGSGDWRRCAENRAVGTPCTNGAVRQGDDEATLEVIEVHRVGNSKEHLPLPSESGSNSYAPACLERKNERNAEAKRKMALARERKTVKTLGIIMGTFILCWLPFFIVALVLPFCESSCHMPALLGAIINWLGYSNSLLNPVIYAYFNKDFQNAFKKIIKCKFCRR
Chain of Neuropeptide Y receptor type 2 (Homo sapiens) (P49146 whole entry, looked up): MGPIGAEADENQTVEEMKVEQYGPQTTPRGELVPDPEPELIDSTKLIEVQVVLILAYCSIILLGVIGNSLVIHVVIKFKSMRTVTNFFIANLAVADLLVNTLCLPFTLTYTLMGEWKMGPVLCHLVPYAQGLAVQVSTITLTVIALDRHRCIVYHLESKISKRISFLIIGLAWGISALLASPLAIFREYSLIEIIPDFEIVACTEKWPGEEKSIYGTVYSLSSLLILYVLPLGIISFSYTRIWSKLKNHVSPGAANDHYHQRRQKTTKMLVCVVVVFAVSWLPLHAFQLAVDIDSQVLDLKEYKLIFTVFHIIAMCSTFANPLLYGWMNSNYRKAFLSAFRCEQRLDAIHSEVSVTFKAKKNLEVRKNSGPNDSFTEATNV
Chain of human Vasopressin 1A Receptor (V1A), AVPR1A (gene 552) (P37288 whole entry, looked up): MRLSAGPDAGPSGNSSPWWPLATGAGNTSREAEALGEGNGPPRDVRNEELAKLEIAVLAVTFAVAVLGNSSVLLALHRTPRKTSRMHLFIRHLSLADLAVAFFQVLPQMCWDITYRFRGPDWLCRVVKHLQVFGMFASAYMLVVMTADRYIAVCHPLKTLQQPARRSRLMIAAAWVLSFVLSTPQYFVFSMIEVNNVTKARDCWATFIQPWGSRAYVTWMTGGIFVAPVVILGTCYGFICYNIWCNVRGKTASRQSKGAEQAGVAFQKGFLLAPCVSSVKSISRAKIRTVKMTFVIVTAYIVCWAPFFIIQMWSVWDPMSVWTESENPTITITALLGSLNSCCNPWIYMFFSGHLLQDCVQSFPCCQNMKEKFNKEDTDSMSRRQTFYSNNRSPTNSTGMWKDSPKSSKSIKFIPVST
Chain of mouse Cholecystokinin, CCK1 Receptor (CCKA), Cckar (gene 12425) (O08786 whole entry, looked up): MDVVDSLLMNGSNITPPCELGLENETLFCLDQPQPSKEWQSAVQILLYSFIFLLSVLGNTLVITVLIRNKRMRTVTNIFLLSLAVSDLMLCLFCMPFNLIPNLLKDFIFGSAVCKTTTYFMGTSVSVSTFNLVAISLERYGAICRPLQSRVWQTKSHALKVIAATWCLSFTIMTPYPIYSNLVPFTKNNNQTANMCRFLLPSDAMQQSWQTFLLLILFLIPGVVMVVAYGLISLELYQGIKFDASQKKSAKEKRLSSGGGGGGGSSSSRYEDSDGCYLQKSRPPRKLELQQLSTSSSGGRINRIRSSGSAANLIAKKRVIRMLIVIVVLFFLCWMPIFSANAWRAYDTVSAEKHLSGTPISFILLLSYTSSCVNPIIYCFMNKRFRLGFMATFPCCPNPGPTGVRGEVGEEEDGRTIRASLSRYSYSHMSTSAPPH
Chain of human Neurokinin, NK2 Receptor, TACR2 (gene 6865) (P21452 whole entry, looked up): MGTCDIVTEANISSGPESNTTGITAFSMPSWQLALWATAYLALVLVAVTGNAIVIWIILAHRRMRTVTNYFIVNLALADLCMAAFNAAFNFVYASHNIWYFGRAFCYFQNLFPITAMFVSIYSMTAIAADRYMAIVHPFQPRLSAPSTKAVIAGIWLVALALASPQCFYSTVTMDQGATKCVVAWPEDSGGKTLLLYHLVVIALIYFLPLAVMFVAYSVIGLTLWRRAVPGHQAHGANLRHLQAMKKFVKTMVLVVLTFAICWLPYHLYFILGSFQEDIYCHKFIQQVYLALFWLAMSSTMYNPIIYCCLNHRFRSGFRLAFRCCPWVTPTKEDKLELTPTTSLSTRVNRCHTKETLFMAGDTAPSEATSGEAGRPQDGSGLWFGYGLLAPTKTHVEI

With `CN(C)C(=O)Nc1cccc(C(F)(F)F)c1`, the outcome in experiment [1] was inactive.

Take `CCOP(=S)(Oc1cnc(C(C)(C)C)nc1)OC(C)C` (stereo not given): the AC50 in [2] was 11.5 µM (active).

Consider `C[N+]1(C)CCCCC1`, for which the call in experiment [3] and in experiment [4] was inactive.

In the case of `CCC(=NOC/C=C/Cl)C1=C(O)CC(C2CCOCC2)CC1=O` (stereo not given), the compound was called inactive in [5].

For `COc1cc(OC)nc(Sc2cccc(Cl)c2C(=O)O)n1`, the AC50 in [6] is 4.45 µM (active).

Turning to `C#CCC1=C(C)C(OC(=O)C2C(C=C(C)C)C2(C)C)CC1=O` (stereo not given), the AC50 in [7] is 7.59 µM (active); in [2], 10.9 µM (active). Also, the compound was classed as inactive in experiment [8], in experiment [9] and in experiment [10].

As for `CC(C)N(C(=O)SCC(Cl)=C(Cl)Cl)C(C)C`, the compound was called inactive in [11].

For `Nc1nc(N)nc(NC2CC2)n1`, the compound was called inactive in [4] and in experiment [12].

As for `CCOP(=S)(OCC)Oc1cc(C)nc(C(C)C)n1`, the outcome in [13] and in experiment [1] was inactive.

For `CCOP(=S)(OCC)Oc1ccc2c(C)c(Cl)c(=O)oc2c1`, in experiment [10], the call was inactive.

Turning to `CN1COCN(Cc2cnc(Cl)s2)C1=N[N+](=O)[O-]`, the outcome in [7] and in experiment [4] was inactive.

For the compound `CCOP(=S)(OCC)Oc1ccc([N+](=O)[O-])cc1`, the values for the AC50 in experiment [7] and in [11] were 5.42 µM (active) and 7.24 µM (active), respectively.

Regarding `CCCCOC(=O)[C@@H](C)Oc1ccc(Oc2ccc(C#N)cc2F)cc1`, the outcome in [13] and in [2] was inactive.

Consider `CC[C@H](C)[C@H]1O[C@]2(C=C[C@@H]1C)C[C@@H]1C[C@@H](C/C=C(\C)[C@@H](O[C@H]3C[C@H](OC)[C@@H](O[C@H]4C[C@H](OC)[C@@H](NC)[C@H](C)O4)[C@H](C)O3)[C@@H](C)/C=C/C=C3\CO[C@@H]4[C@H](O)C(C)=C[C@@H](C(=O)O1)[C@]34O)O2`, for which the AC50 was 10.1 µM (active) in experiment [7]; 12.9 µM (active) in experiment [11]; 18.3 µM (active) in experiment [14]; 8.41 µM (active) in [8]; 0.00229 µM (active) in experiment [13]; 15.5 µM (active) in experiment [15]. Moreover, the AC50 in experiment [6] was 14.5 µM (active); in experiment [9], 10.4 µM (active); in [16] it was 15 µM (active); in experiment [17] it was 15.4 µM (active); in [18], 21.4 µM (active). Also, in experiment [5], the compound was classed as inactive.

Turning to `CCC(=O)Nc1ccc(Cl)c(Cl)c1`, the compound was called inactive in experiment [1]. The AC50 in experiment [18] is 9.91 µM (active).

With `O=C(O)c1cc(Oc2ccc(C(F)(F)F)cc2Cl)ccc1[N+](=O)[O-]`, the call in experiment [15] was inactive.

Take `CN(C)[C@@H]1C(=O)C(C(N)=O)=C(O)[C@@]2(O)C(=O)C3=C(O)c4c(O)cccc4[C@@](C)(O)[C@H]3[C@H](O)[C@@H]12`: the compound was called inactive in experiment [19] and in experiment [6].

As for `Cc1cc(C2CC2)nc(Nc2ccccc2)n1`, the AC50 in experiment [7] is 5.41 µM (active); in [3] it was 6.13 µM (active); in experiment [11] it was 6.51 µM (active).

Consider `CC1=NNC(=O)N(/N=C/c2cccnc2)C1`, for which the result in [11] and in experiment [13] was inactive.

In general, AC50 refers to the concentration giving half of the maximal activity seen.
